The values below come from PubChem BioAssay (EPA / NIEHS).

Where “and” joins values, the source holds several entries; their conditions need not be identical. Identical values can stand only once. The source holds several records for some structures; these can differ, active in one and inactive in another. Calls of active or inactive are those of the source. The calls were made as follows: active = hit-call score of the fitted dose curve at least 0.9, where 1 is the maximum; inactive = score below 0.9.

Read-out in this test: Human Leukocyte Antigen - DR isotype (HLADR), HLA-DRA (gene 3122)
In words: BSK_BE3C_HLADR: BioMAP Diversity Plus: BE3C Assay for Human Leukocyte Antigen - DR isotype (HLADR) Biomarker Activity (AID 2283032). The following applies: primary human bronchial epithelial cells; actives raise or lower the signal. Here is the method:
BSK_BE3C is a cell-based, multiplexed-readout assay that uses bronchial epithelial cell, a human lung primary cell, with measurements taken at 24 hours after chemical dosing in a 96-well plate.BSK_BE3C_HLADR is an assay component measured in the BSK_BE3C assay. It measures HLA-DR antibody related to regulation of gene expression using ELISA technology.Data from the assay component BSK_BE3C_HLADR was analyzed into 1 assay endpoint. This assay endpoint, BSK_BE3C_HLADR, was analyzed with bidirectional fitting relative to DMSO as the negative control and baseline of activity. Using a type of binding reporter, gain or loss-of-signal activity can be used to understand changes in the signaling as they relate to the gene HLA-DRA. Furthermore, this assay endpoint can be referred to as a primary readout, because this assay has produced multiple assay endpoints where this one serves a signaling function. To generalize the intended target to other relatable targets, this assay endpoint is annotated to the cell adhesion molecules intended target family, where the subfamily is MHC Class II.
The levels of cell surface (or secreted, indicated by the prefix "s") biomarker endpoints were measured by ELISA. Overt cytotoxicity to cells in confluent adherent cultures (all systems other than the BT system) was assessed by measuring total protein levels using sulforhodamine B (SRB) staining in parallel cultures at the time of biomarker measurements, indicated as SRB endpoints. For proliferation assays for adherent cell types, individual cell types are cultured at sub-confluence and relative cell numbers quantified by SRB staining at time points optimized for each system (48 h: 3C and CASM3C systems; 72 h: BT and HDF3CGF systems; 96 h: SAg system). SRB was performed by staining cells with 0.1% SRB after fixation with 10% TCA and reading wells at 560 nm.Viability and proliferation of PBMC (T cells) was quantified by Alamar Blue reduction for the SAg and BT systems. For PBMC viability (referred to as PBMC Cytotoxicity within the assay endpoint names), cells were plated (75,000/well in a 96-well plate) and then chemical samples added for 1 h before addition of activators, SEB and TSST-1 (20 ng/mL final concentration each). Cells were incubated for 90 h. Then, Alamar Blue (20 uL/well) (Invitrogen, Cat DAL1100) was added for 6 h, and the plates were read with a fluorescence microplate reader at 546/580 nm (excitation/emission). For PBMC proliferation, cells were plated and activated as above but incubated for only 16 h prior to addition of Alamar Blue. Plates were read after 6 h.
On to `C=CC(=O)OCC(CC)CCCC` (stereo not drawn), for which the result was inactive. For the compound `CC(C)(C)C(=O)CCl`, the AC50 is 20 µM (active). The same measure, in the same setting: the figure for `CC(C)(c1cc(Cl)c(O)c(Cl)c1)c1cc(Cl)c(O)c(Cl)c1` is 9.27 µM (active).

Turning to `CCCC[N+](CCCC)(CCCC)CCCC`, the outcome was inactive. Same read-out and setting: the entry for `CC(C)COP(=O)(OCC(C)C)OCC(C)C` is “inactive”. The same measure, in the same setting: the entry for `COCC(=O)N(c1c(C)cccc1C)N1CCOC1=O` is “inactive”; for `O=P1(NCCCl)OCCCN1CCCl` (stereo not drawn) it is “inactive”. With `O=C(O)CCCc1ccc(N(CCCl)CCCl)cc1`, the AC50 was 22 µM (active) and 29.6 µM (active). On the same count and under the same terms, as for `CCC(C)c1cc([N+](=O)[O-])cc([N+](=O)[O-])c1OC(=O)C=C(C)C` (stereo not drawn), the figure is 11.8 µM (active).

In the case of `Clc1ccc(-c2ccccc2)cc1`, the outcome was inactive.

For the compound `CC(=O)/C=C/c1ccccc1`, the AC50 is 3.97 µM (active). With `CC(C)CCCCCCCOC(=O)c1ccccc1C(=O)OCCCCCCCC(C)C`, the outcome was inactive. Turning to `COC(C)(C)CCC[C@H](C)C/C=C/C(C)=C/C(=O)OC(C)C`, the AC50 is 18.5 µM (active). Consider `O=C1C=CC(=O)C=C1`, for which the AC50 was 27 µM (active) and the outcome was inactive.

As for `c1ccc(Nc2ccc3ccccc3c2)cc1`, the AC50 is 20 µM (active). Regarding `CCCCCCCCCCCC#N`, the outcome was inactive. Same read-out and setting: as for `CNC(=O)Oc1cc(C)c(SC)c(C)c1`, the entry is “inactive”. `O=[N+]([O-])C=Cc1ccccc1`: the AC50 is 1.56 µM (active). Take `C=CCN(CC=C)C(=O)C(Cl)Cl`: the outcome was inactive. `CC(C)CCCCCCCOP(=O)(Oc1ccccc1)Oc1ccccc1`: the AC50 was 13.9 µM (active). As for `O=S(=O)(c1ccccc1)c1ccccc1`, the outcome was inactive.

As to `CCCOC(=O)c1ccccc1C(=O)OCCC`, the AC50 was 0.274 µM (active). As for `O=[N+]([O-])c1ccc(Cl)cc1`, the outcome was inactive.

Consider `Nc1ccc(-c2ccc(N)c(N)c2)cc1N`, for which the outcome was inactive. Consider `CCc1cc(C)cc(CC)c1-c1c(OC(=O)C(C)(C)C)n2n(c1=O)CCOCC2`, for which the AC50 was 3.97 µM (active).

Regarding `O=c1c2ccccc2c(=O)c2c1cc(Cl)c1[nH]c3c([nH]c12)c(Cl)cc1c(=O)c2ccccc2c(=O)c13`, the result was inactive. Same read-out and setting: the entry for `Oc1cc(Cl)ccc1Cl` is “inactive”. Still for that read-out and setting: the entry for `Cc1ccc(OP(=O)(Oc2ccc(C)cc2)Oc2ccc(C)cc2)cc1` (tested in a mixture with another compound) is “inactive”. For the compound `Oc1ccc(C2(c3ccc(O)cc3)c3ccccc3-c3ccccc32)cc1`, the AC50 was 0.15 µM (active). With `COc1ccc(CO)cc1`, the result was inactive. Same read-out and setting: the entry for `O=c1[nH]c(Cl)c(Cl)cc1Cl` is “inactive”; for `CC1(C)[C@H](C(=O)O[C@H](C#N)c2cccc(Oc3ccccc3)c2)[C@@H]1C=C(Br)Br` it is “inactive”. Turning to `O=C(CCl)c1ccccc1`, the AC50 was 30.4 µM (active). Regarding `N#CCCCCC#N`, the outcome was inactive.

For `O=[N+]([O-])O`, the outcome was inactive.

For `CC(C)(C)C(O)C(Oc1ccc(-c2ccccc2)cc1)n1cncn1` (stereo not drawn), the outcome was inactive. `[Cd+2].[Cl-].[Cl-]`: the AC50 was 20 µM (active).

Broadly, the AC50 is the concentration giving half of the maximal activity seen.
